The results in this text go back to PubChem BioAssay (NCATS).

Unmarked numbers belong to inactive results. Rule as the data show it, unless noted: active = potency below about 10 µM; inactive = the rest. Where only a bound is given, the exact number is not on record here.
Potency is read from the fitted curve at half-maximal effect.

Sequence of Lysosomal acid glucosylceramidase (Homo sapiens) (P04062 whole entry, looked up): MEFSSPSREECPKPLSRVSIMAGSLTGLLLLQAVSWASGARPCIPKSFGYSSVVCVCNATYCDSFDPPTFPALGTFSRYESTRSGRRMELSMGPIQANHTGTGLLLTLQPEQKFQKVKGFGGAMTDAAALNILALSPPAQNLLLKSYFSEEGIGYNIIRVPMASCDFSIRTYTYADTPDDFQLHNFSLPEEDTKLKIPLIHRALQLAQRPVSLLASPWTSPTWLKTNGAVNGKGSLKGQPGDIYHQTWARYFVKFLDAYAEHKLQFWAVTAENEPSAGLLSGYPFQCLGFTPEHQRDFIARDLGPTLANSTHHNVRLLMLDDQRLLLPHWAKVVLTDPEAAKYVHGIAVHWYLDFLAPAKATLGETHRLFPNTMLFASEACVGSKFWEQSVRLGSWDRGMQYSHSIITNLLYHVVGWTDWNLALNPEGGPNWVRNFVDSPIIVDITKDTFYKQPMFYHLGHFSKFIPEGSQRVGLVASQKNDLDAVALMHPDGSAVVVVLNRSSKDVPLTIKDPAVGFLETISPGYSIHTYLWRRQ

The test system of the first assay is HIV-1 nucleocapsid protein NCp7 (binding to TG oligonucleotide). Nature of the assay: HIV Nucleocapsid (AID 346; call rule not given here;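 also: potency is for inhibitors that block NC binding and lower polarization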). The settings on record: HIV-1 NC / fluorescein-TGTGTGTG probe, fluorescence polarization. A digest of the protocol:
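Fluorescence polarization binding of 100 nM HIV-1 NC to 10 nM fluorescein-labelled TG4xF oligonucleotide. Buffer was Hepes pH 7.5 with 250mM NaCl, 1uM ZnCl2, TCEP and 2-mercaptoethanol. Compounds were incubated 1 hr at room temperature before the read.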
For `CS(=O)(=O)N1CCC2(CCCN(Cc3ccncc3)C2)CC1`, the Potency was greater than 20 µM.

Consider `c1ccc(CN2CC[C@@]3(CCCNC3)C2)cc1`, for which the Potency was greater than 20 µM.

`CC(C)NC(=O)N1CCCC2(CCN(C(=O)Oc3ccccc3)CC2)C1`: the Potency is greater than 20 µM. Still for that read-out and setting: then `CC(C)CN1CCCC2(CCN(C(=O)c3ccncc3)CC2)C1`, with greater than 20 µM; and `N#Cc1cccc(NC(=O)N2CC3(CCN(C(=O)Oc4ccccc4)CC3)C2)c1`, with greater than 20 µM. With `O=C(c1cnccn1)N1CCC2(CC1)CN(Cc1ccncc1)C2`, the Potency was greater than 20 µM. For the molecule `O=C(Oc1ccccc1)N1CCC2(CC1)CN(Cc1ccncc1)C2`, the Potency was greater than 20 µM.

The target in a further assay is Lysosomal acid glucosylceramidase (Homo sapiens) (UniProt P04062). The experiment in a line: Glucocerebrosidase-p2 (AID 348). As to conditions: purified GBA, blue fluorogenic substrate, 40 min. A digest of the protocol:
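Normal human glucocerebrosidase (0.2 nM) with blue fluorogenic substrate (80 uM final) in citrate/phosphate pH 5.9 with 10mM sodium taurocholate, 0.01% tween-20; 40 min RT, NaOH/glycine stop; fluorescence Ex 365/Em 440; AC50 from a titration from 0.6 nM upwards.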
As for `CS(=O)(=O)N1CCC2(CCCN(Cc3ccncc3)C2)CC1`, the Potency is greater than 11.4 µM. As for `c1ccc(CN2CC[C@@]3(CCCNC3)C2)cc1`, the Potency was greater than 11.4 µM.

As to `O=C(c1ccncc1)N1CCC[C@@]2(CCN(Cc3nccs3)C2)C1`, the Potency is greater than 11.4 µM. As for `c1cc(CN2CC3(CCNCC3)C2)ccn1`, the Potency was greater than 11.4 µM. `c1csc(CN2CC[C@@]3(CCCNC3)C2)n1`: the Potency is greater than 11.4 µM. Same read-out and setting: then `COC(=O)N1CCC2(CCCN(C)C2)CC1`, with greater than 11.4 µM; and `c1ccc(CN2CCC3(CCNCC3)CC2)cc1`, with greater than 11.4 µM. Same read-out and setting: then `Cc1noc(C)c1C(=O)N1CCC2(CCCN(CC(C)C)C2)CC1`, with greater than 11.4 µM; and `CN1CC[C@@]2(CCCN(C(=O)c3ccncc3)C2)C1`, with greater than 11.4 µM. On the same count and under the same terms, then `c1cnc(N2CCCC3(CCNCC3)C2)nc1`, with greater than 11.4 µM. On to `c1ccc(N2CC3(CCNCC3)C2)cc1`, for which the Potency is greater than 11.4 µM. For `Clc1ccccc1-c1cncnc1NCCc1cnc[nH]1`, the Potency was greater than 11.4 µM. As to `CN1CC[C@@]2(CCCN(C(=O)Oc3ccccc3)C2)C1`, the Potency was greater than 11.4 µM. On to `c1csc(CN2CCC3(CCNCC3)CC2)n1`, for which the Potency is greater than 11.4 µM. Turning to `O=C(Nc1ccccc1)N1CC[C@@]2(CCCN(C(=O)Oc3ccccc3)C2)C1`, the Potency was greater than 11.4 µM. Take `O=C(c1csnn1)N1CCC2(CC1)CN(Cc1ccncc1)C2`: the Potency is greater than 11.4 µM. On to `CC(C)NC(=O)N1CC[C@@]2(CCCNC2)C1`, for which the Potency is greater than 11.4 µM.

As for `c1ccc(N2CC3(CCNCC3)C2)nc1`, the Potency is greater than 11.4 µM. With `CC(C)NC(=O)N1CCC2(CC1)CCN(C(=O)Oc1ccccc1)CC2`, the Potency was greater than 11.4 µM. `CC(C)NC(=O)N1CCCC2(CCN(C(=O)Oc3ccccc3)CC2)C1`: the Potency is greater than 11.4 µM. The same measure, in the same setting: for `CN1CCCC2(CCN(C(=O)Oc3ccccc3)CC2)C1` the value was greater than 11.4 µM; for `CC(C)CN1CCC2(CC1)CCN(S(C)(=O)=O)CC2`, greater than 11.4 µM. Still for that read-out and setting: then `CN1CCCC2(CCN(C(=O)c3csnn3)CC2)C1`, with greater than 11.4 µM; and `CC(C)CN1CCCC2(CCN(C(=O)c3ccncc3)CC2)C1`, with greater than 11.4 µM. The same measure, in the same setting: for `O=C(c1ccco1)N1CCC[C@@]2(CCN(Cc3ccncc3)C2)C1` the value was greater than 11.4 µM; for `O=C(Nc1ccccc1)N1CC2(CCN(C(=O)Oc3ccccc3)CC2)C1`, greater than 11.4 µM; for `CC(C)CN1CC[C@@]2(CCCN(C(=O)c3ccncc3)C2)C1`, greater than 11.4 µM. As for `Cc1noc(C)c1C(=O)N1CCC[C@@]2(CCN(CC(C)C)C2)C1`, the Potency is greater than 11.4 µM. On the same count and under the same terms, for `CC(C)CN1CC2(CCN(C(=O)Oc3ccccc3)CC2)C1` the value was greater than 11.4 µM; for `O=C(Oc1ccccc1)N1CCC2(CCCN(Cc3ccccc3)C2)CC1`, greater than 11.4 µM; for `N#Cc1cccc(NC(=O)N2CC3(CCN(C(=O)Oc4ccccc4)CC3)C2)c1`, greater than 11.4 µM. On the same count and under the same terms, then `O=C(c1cnccn1)N1CCC2(CC1)CN(Cc1ccncc1)C2`, with greater than 11.4 µM.

`O=C(Oc1ccccc1)N1CCC2(CC1)CN(Cc1ccncc1)C2`: the Potency was greater than 11.4 µM. For the molecule `CN1CCCC2(CCN(C(=O)c3ccco3)CC2)C1`, the Potency was greater than 11.4 µM.

On to `O=C(Nc1cccc(F)c1)N1CC2(CCNCC2)C1`, for which the Potency was greater than 11.4 µM.
